Shown are actives, neighbours in structure and some others; about 2.2% of the full set was active somewhere.
VLA-4 inh = inhibition in a human VLA-4 binding assay | VLA-4 expressing cells, ligand binding flow cytometry | inhibition, % (about 7 µM as worked out from the volumes in the protocol) | 330,000 compounds, 0.2% hits | P13612; in the data active = inhibition above about 50%
MEKK2wt PB1 HTS = raises or lowers MEK5 binding to wildtype human MEKK2 PB1 domain. AID 1531. binding response (% of control), % at 10 µM. 290,000 compounds, 1.1% hits. bead flow cytometry, Alexa488-MEK5 binding to MEKK2 WT; actives lie on both sides; in the data active = binding response below about 67% or above about 130%
MEKK2 mut-MEK5 = signal of MEK5 binding to mutant human MEKK2 PB1 domain. bead flow cytometry, Alexa488-MEK5 binding to MEKK2 mutant. percent response, % at 10 µM. 290,000 compounds, 0.35% hits; in the data active = percent response above about 24%, passing the limit was not always enough
MEKK3 PB1 HTS = modulators (inhibitors or enhancers) of MEK5 binding to human MEKK3 PB1 domain; Q99759; bead-based flow cytometry, Alexa488-MEK5 binding to MEKK3; actives lie on both sides; 0 = blocked by unlabeled MEK5, 100 = vehicle; binding response (% of control), % at 10 µM; 290,000 compounds, 1.4% hits;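 active = binding response more than 3 SD above or below the average of its plate-row segment, actives on both sides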;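 note: Alexa488 bead fluorescence after subtracting the streptavidin-only scavenger bead signal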
Target sequence (Q99759 whole entry, looked up, the tested form may be a part): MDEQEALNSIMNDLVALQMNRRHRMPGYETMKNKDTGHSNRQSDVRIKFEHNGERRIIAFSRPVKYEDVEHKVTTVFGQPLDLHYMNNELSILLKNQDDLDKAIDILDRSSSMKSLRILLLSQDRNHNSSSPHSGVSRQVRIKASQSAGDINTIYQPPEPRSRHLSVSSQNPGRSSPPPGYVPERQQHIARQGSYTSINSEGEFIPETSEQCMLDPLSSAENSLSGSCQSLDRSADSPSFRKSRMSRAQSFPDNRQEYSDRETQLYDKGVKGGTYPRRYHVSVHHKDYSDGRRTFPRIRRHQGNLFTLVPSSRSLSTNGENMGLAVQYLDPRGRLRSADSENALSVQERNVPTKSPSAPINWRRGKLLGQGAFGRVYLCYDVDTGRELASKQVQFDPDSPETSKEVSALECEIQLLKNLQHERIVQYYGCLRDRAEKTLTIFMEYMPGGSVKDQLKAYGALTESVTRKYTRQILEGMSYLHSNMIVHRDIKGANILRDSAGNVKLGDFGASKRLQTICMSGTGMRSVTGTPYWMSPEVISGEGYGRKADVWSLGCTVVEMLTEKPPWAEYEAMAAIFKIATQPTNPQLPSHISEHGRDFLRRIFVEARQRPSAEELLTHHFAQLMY
MEKK2wt confirm = raises or lowers MEK5 binding to wildtype human MEKK2, retest; shares compounds with MEKK3 PB1 HTS; bead flow cytometry, Alexa488-MEK5 binding to MEKK2 WT; actives lie on both sides; binding response (% of control), % at 10 µM; 5,900 compounds, 2.4% hits; in the data active = binding response below about 16% or above about 210%; inactive = in between
MEKK2mut confirm = signal of MEK5 binding to mutant human MEKK2, retest. shares compounds with MEKK3 PB1 HTS. bead flow cytometry, Alexa488-MEK5 binding to MEKK2 mutant. percent response, % at 10 µM. 5,900 compounds, 2% hits. AID 1893; in the data active = percent response mostly above about 71%, no sharp cut-off; inactive = mostly below about 38%;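 note: higher means compound restores mutant binding toward wildtype level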
MEKK3 confirm = MEKK3-MEK5 PB1 inhibition, single concentration confirmation; shares compounds with MEKK3 PB1 HTS; binding response (% of control), % at 10 µM; 5,900 compounds, 1.8% hits; AID 1894; bead flow cytometry, Alexa488-MEK5 binding to MEKK3; stronger effect = lower value;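 active = binding response below 72% of control, or above a set upper limit, though filed actives all read lower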
A number is an active result; i = inactive; nt = no result given; ! = a repeat was not active; [ ] = another dose, or the depositor's remark.

SMILES	VLA-4 inh	MEKK2wt PB1 HTS	MEKK2 mut-MEK5	MEKK3 PB1 HTS	MEKK2wt confirm	MEKK2mut confirm	MEKK3 confirm
N#Cc1cnc(NCc2ccc(Cl)cc2Cl)nc1	i	i	i	i	nt	nt	nt
Cc1cccn2c(=O)nc(SCC(=O)Nc3ccc4c(c3)OCO4)nc12	i	nt	nt	nt	nt	nt	nt
COC(=O)c1ccc2c(c1)C(C)(C)C(/C=C/c1ccccc1O)=[N+]2C	i	-1.0[inhibitor]	i	i	i	i	i
CC(=O)c1cccc(OCC(O)CNCCc2ccc(Cl)cc2)c1 (centres undefined)	i	i	i	i	nt	nt	nt
C/C(=N\NC(=O)c1ccccc1)C1C2C=CC(C2)C1(C)C (centres undefined)	i	i	i	i	nt	nt	nt
CCN1CCN(Cc2ccc(NC(=O)c3ccc(C)c(/C=C/c4cnc(Nc5cc(N6CCNCC6)nc(C)n5)cn4)c3)cc2C(F)(F)F)CC1	i	401	205	i	280	169	i
CN(C)CCNc1oc(COc2ccc(-c3ccccc3)cc2)nc1C#N	i	150.0	i	i	i	i	i
O=C(Nc1cccc(F)c1)N1CCN(C(=O)c2ccco2)CC1	i	i	i	i	nt	nt	nt
Clc1ccccc1CN1CCc2sccc2C1	i	0.0![inhibitor]	i	70.0[inhibitor]	i	i	i
COc1ccc(-c2cc(C(F)(F)F)c3c(n2)sc2c(O)cc(=O)[nH]c23)c(OC)c1	i	i	i	i	nt	nt	nt
Cc1cc(-c2n[nH]c(=S)n2/N=C/C=C/c2ccccc2)n[nH]1	i	i	i	153	i	i	i
CCN1CCN(Cc2ccc(NC(=O)c3ccc(C)c(NC(=O)c4csc(-c5ccncc5)n4)c3)cc2C(F)(F)F)CC1	i	141	i	i	i	i	i
CCS(=O)(=O)N1Cc2ccccc2CC1C(=O)Nc1cccc(S(=O)(=O)N(C)C)c1 (centres undefined)	i	i	i	i	nt	nt	nt
Cc1ccccc1Nc1cc(C)c2c(O)cccc2n1	i	i	i	57[inhibitor]	i	i	i
CN(CC(O)COc1ccccc1F)C1CCCCC1 (centres undefined)	i	i	i	i	nt	nt	nt
CC(C)NC(=O)C1CCN(C(=O)N(C)C)CC1	i	-3.0[inhibitor]	i	1.0[inhibitor]	i	i	i
COc1ccccc1C1C(C(C)=O)=C(O)C(=O)N1CCc1ccccc1 (centres undefined)	i	10[inhibitor]	i	42[inhibitor]	i	i	i
Cn1ccnc1C(=O)Cc1ccc([N+](=O)[O-])cc1	i	nt	nt	nt	nt	nt	nt
COc1cc(CNCc2cccnc2)ccc1OCC(=O)NC(C)(C)C	i	i	i	i	nt	nt	nt
COc1cccc(CNCCc2c[nH]c3ccccc23)c1OCc1ccccc1	i	165	58	i	i	i	i
COc1ccc2c(c1)c(C(C)=O)c(C)n2CCc1ccccc1	i	i	i	i	nt	nt	nt
Cc1cc(=O)oc2cc(OC(C)C(=O)NC3CCCC3)ccc12 (centres undefined)	i	i	i	i	nt	nt	nt
CN(Cc1ccc(OCC(O)CN(C)Cc2ccccc2)cc1)Cc1nccn1C (centres undefined)	i	i	i	i	nt	nt	nt
Cc1cccc(NC(=O)CN2C(=O)N/C(=C/c3ccc(C)o3)C2=O)c1	i	i	i	129.0	i	i	i
COc1cc(C)c(/C=C(\C#N)C(=O)Nc2cccc(C)c2)cc1C(C)C	i	i	i	i	nt	nt	nt
SMILES	VLA-4 inh	MEKK2wt PB1 HTS	MEKK2 mut-MEK5	MEKK3 PB1 HTS	MEKK2wt confirm	MEKK2mut confirm	MEKK3 confirm
O=C(NNC1=NCCN1Cc1ccccc1)c1cccc(C(F)(F)F)c1	i	i	i	128	i	i	i
Cc1ccc(/C=N\NC(=O)CCc2n[nH]c(=O)[nH]c2=O)o1	i	i	i	i	nt	nt	nt
Cn1nc(C(=O)OCC(=O)c2ccc(Cl)cc2)c2ccccc2c1=O	i	nt	nt	nt	nt	nt	nt
O=S(=O)(Nc1ccc(N2CCCCC2)cc1)c1ccccc1F	i	i	i	i	nt	nt	nt
CN(C)c1ccc(CNc2ncnc3sccc23)cc1	i	i	i	i	nt	nt	nt
Cc1nc2c3cc(F)ccc3n(Cc3ccccc3F)c2s1	i	i	i	140	i	i	i
O=C(CSc1nnc(-c2ccco2)o1)N1CCOCC1	i	i	i	i	nt	nt	nt
CCn1nnnc1-c1ccc(OC)c(S(=O)(=O)NCCc2ccccc2)c1	i	i	i	45[inhibitor]	i	i	i
O=C(CN1C(=O)NC2(CCCC2)C1=O)N1CCN(c2ccccc2O)CC1	i	nt	nt	nt	nt	nt	nt
CCN(CC)CCN(Cc1cc2cc3c(cc2[nH]c1=O)OCCO3)C(=S)NCCCN(C)C	i	138.0	i	i	i	i	i
CC1(c2ccc3ccccc3c2)NC(=O)N(CC(=O)N2CCN(Cc3ccccc3)CC2)C1=O (centres undefined)	i	nt	nt	nt	nt	nt	nt
Cc1nc2ccccc2c2c1C(=O)NC2=O	i	i	i	i	nt	nt	nt
O=C(COC(=O)CN1C(=O)COc2ccccc21)NCc1ccc(F)cc1	i	nt	nt	nt	nt	nt	nt
C=CCN1C(=O)/C(=C/c2ccc(-c3ccc(F)cc3)o2)SC1=S	i	18.0[inhibitor]	i	49.0[inhibitor]	i	i	62.0
O=C(NC1CCCCC1)C(c1cccs1)N(C(=O)c1ccco1)c1ccc2c(c1)OCCO2 (centres undefined)	i	i	i	60[inhibitor]	i	i	i
COc1ccc(OCC(=O)N/N=c2\oc3c(OC)cccc3cc2C(N)=O)cc1	i	i	i	i	nt	nt	nt
O=C1CCCCC1C(O)c1ccc(Cl)cc1 (centres undefined)	i	i	i	i	nt	nt	nt
O=C(NNc1cc(Cl)ccc1Cl)c1c(F)cccc1Cl	i	i	i	129	i	i	i
N=C1S/C(=C\c2ccccc2)C(=O)N1c1ccc(F)cc1	i	i	i	138.0	i	i	i
O=C(CSc1nnc(-c2ccco2)o1)N1c2ccccc2CCc2ccccc21	i	i	i	80[inhibitor]	i	i	i
Cc1csc2nc(NC(=O)c3ccccc3)sc(=O)c12	i	i	i	130.0	i	i	i
O=C(NC1CCCC1)C1CCN(S(=O)(=O)c2cccc3cccnc23)CC1	i	i	i	i	nt	nt	nt
Cc1c(C(=O)C(=O)N2c3ccc(F)cc3CCC2C)c2ccccc2n1C (centres undefined)	i	i	i	141	i	i	i
OC1(c2ccc3ccccc3c2)CCN(Cc2ccccc2)C1 (centres undefined)	i	i	28	i	i	i	i
O=C1OC(/C(=C\Nc2cc(Cl)ccc2O)[N+](=O)[O-])c2ccccc21 (centres undefined)	i	i	i	38.0[inhibitor]	i	i	i
N#Cc1c(Nc2ccccc2)c(/C=N/N=C/c2ccccc2)c[nH]c1=O	i	i	i	138.0	i	i	i
COc1ccc(Nc2cc(C(=O)NCc3ccco3)c3ccccc3n2)c(OC)c1	i	i	i	133	i	i	i
